Assay results: PubChem BioAssay (EPA / NIEHS)
Several values for one entry are separate records, joined by “and”; a condition that tells them apart may be missing. Identical values can stand only once. Results filed as inconclusive are left out. Activity calls are given as the source filed them. The calls were made as follows, unless noted: active = hit-call score of the fitted dose curve at least 0.9, where 1 is the maximum; inconclusive = response in the unintended direction; inactive = score below 0.9.

Legend:
[1] = target: Cellular tumor antigen p53 (Homo sapiens) (UniProt P04637); experiment: TOX21_p53_BLA_p2_ratio: Tox21 HCT-116 p53 Agonism Beta-lactamase Assay, Ratio, Phase 2 (AID 2283592)
Cellular tumor antigen p53 (Homo sapiens), sequence (P04637 whole entry, looked up): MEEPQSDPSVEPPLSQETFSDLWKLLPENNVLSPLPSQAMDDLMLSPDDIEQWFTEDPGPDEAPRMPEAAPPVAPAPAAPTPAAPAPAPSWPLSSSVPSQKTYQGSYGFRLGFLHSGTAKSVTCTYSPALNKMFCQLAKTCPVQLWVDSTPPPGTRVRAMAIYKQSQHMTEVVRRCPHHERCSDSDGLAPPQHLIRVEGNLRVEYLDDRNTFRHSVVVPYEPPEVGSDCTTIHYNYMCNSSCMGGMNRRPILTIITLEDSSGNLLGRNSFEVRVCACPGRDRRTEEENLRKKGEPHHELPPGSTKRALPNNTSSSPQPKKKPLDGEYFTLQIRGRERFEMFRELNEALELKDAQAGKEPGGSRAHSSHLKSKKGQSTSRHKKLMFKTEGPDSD
In short: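 First, HCT116 reporter cells settle for 5 h at 37C. Next, DMSO compound solutions are pinned in (217-fold dilution) and left 16 h. Finally, CCF4-AM substrate is loaded 2 h at room temperature and the 460/530 nm ratio read.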

[2] = target: Cellular tumor antigen p53 (Homo sapiens) (UniProt P04637); experiment: TOX21_p53_BLA_p3_ratio: Tox21 HCT-116 p53 Agonism Beta-lactamase Assay, Ratio, Phase 3 (AID 2283596)
In short: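 Cells were seeded at 4000/well, rested 5 h at 37C, then dosed with DMSO compound solutions (217-fold dilution) for 16 h. CCF4-AM substrate was loaded for 2 h at room temperature, and the 460/530 nm emission ratio was fitted for gain of signal versus DMSO.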

[3] = target: Cellular tumor antigen p53 (Homo sapiens) (UniProt P04637); experiment: TOX21_p53_BLA_p5_ratio: Tox21 HCT-116 p53 Agonism Beta-lactamase Assay, Ratio, Phase 5 (AID 2283599)
In short: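 HCT-116 p53-bla cells (4000/well) plated 5 h, dosed with compound (217-fold DMSO dilution) for 16 h at 37 C; CCF4-AM substrate 2 h at room temperature. Activity is the 460/530 nm emission ratio (405 nm excitation), fitted in gain-of-signal direction versus DMSO.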

[4] = TOX21_p53_BLA_p5_viability: Viability Assessment in the Tox21 HCT-116 p53 Agonism Beta-lactamase Assay, Phase 5 (AID 2283600)
In short: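 Decreased CellTiter-Glo luminescence denotes lost viability. Exposure: 16 h at 37C, 5% CO2, with compounds from DMSO stocks diluted 217-fold in wells of 4000 cells.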

[5] = target: Cellular tumor antigen p53 (Homo sapiens) (UniProt P04637); experiment: TOX21_p53_BLA_p4_ratio: Tox21 HCT-116 p53 Agonism Beta-lactamase Assay, Ratio, Phase 4 (AID 2283601)
In short: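 HCT-116 p53 beta-lactamase reporter cells (4000/well) preincubated 5 h, then compound (217-fold dilution of DMSO stock) for 16 h at 37C. CCF4-AM substrate added 2 h at room temperature; 460/530 nm emission ratio fitted upward versus DMSO.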

[6] = TOX21_p53_BLA_p4_viability: Viability Assessment in the Tox21 HCT-116 p53 Agonism Beta-lactamase Assay, Phase 4 (AID 2283597);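 also: hits lower the luminescence signal meaning cytotoxicity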
In short: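 4000 HCT116 cells per well; 5 h attachment; compounds from DMSO, 217-fold dilution; 16 h at 37C. Then CCF4-AM, 2 h RT, followed by CellTiter-Glo, 30 min RT, luminescence. Decrease = cytotoxicity.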

[7] = CCTE_Harrill_HTTr_Viability_MCF7: CCTE's 6-hour Cell Viability Assessment for the High-Throughput Transcriptomics (HTTr) Platform, in MCF-7 cells cultured in DMEM + 10% fetal bovine serum, Harrill Lab (AID 2284010; active = hit-call score of the fitted dose curve at least 0.9, where 1 is the maximum; inactive = score below 0.9)
In short: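 Propidium iodide exclusion, imaged by high-content analysis, gauged viability after a six-hour exposure across eight concentrations. Cells were MCF-7 grown in DMEM with 10% fetal bovine serum; fits run in both directions against DMSO.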

[8] = CCTE_Harrill_HTTr_Apoptosis_MCF7: CCTE's 6-hour Apoptosis Assessment for the High-Throughput Transcriptomics (HTTr) Platform, in MCF-7 cells cultured in DMEM + 10% fetal bovine serum, Harrill Lab (AID 2284011; active = hit-call score of the fitted dose curve at least 0.9, where 1 is the maximum; inactive = score below 0.9)
In short: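 MCF-7 cells in DMEM + 10% FBS exposed 6 h to chemicals over an eight-point dilution series. Caspase-3/7 activation imaged by high-content CellEvent Green staining; fitted bidirectionally versus DMSO.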

Measured: AC50

O=Cc1ccc(Cl)cc1Cl
inactive: [1] | [2] | [3] | [4] | [5]

Cc1ncc(CNC(=O)N(CCCl)N=O)c(N)n1
inactive: [1] | [2] | [3] | [5]

c1ccc2c(c1)OCC(C1=NCCN1)O2 (stereo unspecified)
inactive: [1] | [2] | [6] | [3] | [5]

COP(=S)(OC)Oc1ccc([N+](=O)[O-])cc1Cl
inactive: [1] | [2] | [6] | [4] | [5]

O=C(O)c1cc(Cl)ccc1Cl
inactive: [1] | [2] | [6] | [3] | [4]

CN1CCc2cc3c(cc2C1O)OCO3 (stereo unspecified)
inactive: [4]
active: [1] 46.3 µM | [2] 61.2 µM | [3] 46.3 µM | [5] 46.3 µM

CC(Cc1ccccc1)NC=O (stereo unspecified)
not listed: [7] | [8]
inactive: all other assays above

N[C@@H](Cc1ccc(N(CCCl)CCCl)cc1)C(=O)O
active: [1] 26.6 µM and 25.6 µM | [2] 20.2 µM and 24.6 µM | [3] 32.6 µM and 29.2 µM | [5] 22.7 µM and 30.4 µM
inactive: [6] | [4]

Oc1ccc2c3c1O[C@H]1[C@@H](O)C=C[C@H]4[C@@H](C2)NCC[C@@]341
inactive: [1] | [2] | [6] | [3] | [5]

BrC(Br)Br
inactive: all assays above

N#C/C=C/C#N
active: [2] 93.4 µM
inactive: [1] | [3]

O=c1oc2ccccc2c(O)c1C1CCCc2ccccc21 (stereo unspecified)
inactive: [1] | [2] | [3] | [4]
